{"source": "PubChem BioAssay (NCATS)", "note": "“And” between values parts separate entries of the source, which are not always exact repeats. Equal values may be shown once. Records with an inconclusive call do not appear. Where a call stands in place of a potency, no number is given. The source made the active and inactive calls. The call rests on the fitted dose curve; in most records, active means well fitted curve in the direction sought with a large enough effect; inconclusive means small, poorly fitted or top-dose-only effect, or another doubt; inactive means no such curve, though single readings can be large; an effect the other way counts as inactive or inconclusive."}
{"assay": "qHTS Assay for Identifying Gametocytocidal Compounds (AID 743244);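 further: actives lower the fluorescent signal which means gametocytes are killed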", "details": "P. falciparum 3D7 stage III-V gametocytes, alamarBlue, 72 h; max response: hits give low values", "summary_of_the_method": "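A resazurin-based viability read-out was applied to mature P. falciparum gametocytes: 72 h compound treatment, then 24 h dye incubation, with falling fluorescence signalling gametocytocidal effect.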"}
{"smiles": "C[C@H](/C=C/[C@H](C)C(C)(C)O)[C@H]1CC[C@H]2/C(=C/C=C3C[C@@H](O)C[C@H](O)C3)CCC[C@]12C", "max response": "11.6% (inactive)"}
{"smiles": "NCCCC(=O)O", "max response": "8.69% (inactive) and -6.82% (inactive)"}
{"smiles": "CCC[C@@]1(CCc2ccccc2)CC(O)=C([C@H](CC)c2cccc(NS(=O)(=O)c3ccc(C(F)(F)F)cn3)c2)C(=O)O1", "max response": "14.3% (inactive)"}
{"assay": "P-glycoprotein substrates identified in KB-8-5-11 adenocarcinoma cell line, qHTS therapeutic library screen (AID 1346987); further: nearly all actives have a fitted effect of over 65% in size; further: potency means the concentration at half of the fitted maximal effect", "details": "KB-8-5-11 (P-gp overexpressing) viability, CellTiter-Glo, 72 h; series mostly up to 44.5 µM", "summary_of_the_method": "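KB-8-5-11: colchicine-selected sub-line of KB-3-1 over-expressing P-gp; assay medium lacked colchicine. 72 h drug exposure at 37 degree C, CellTiter-Glo.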"}
{"smiles": "O=C(Nc1cnc(Cl)nc1)c1ccc(F)c(F)c1", "Potency": "inactive"}
{"smiles": "CC1OC(OC2C(O)COC(O[C@@H]3[C@@H](O)[C@@H](O)[C@H](OC4C(OC(=O)[C@]56CCC(C)(C)CC5C5=CCC7[C@@]8(C)C[C@H](O)[C@H](OC9OC(CO)C(O)C(O)C9O)[C@@](C)(CO)C8[C@H](O)C[C@@]7(C)[C@]5(C)CC6)OCC(O)C4O)O[C@H]3C)C2O)C(O)C(O)C1O", "note": "(some centres undefined)", "activity change, negative = cytotoxicity": "-5.97% [at 9.29 µM] (inactive)"}
{"smiles": "COC1CCN(c2cccc(-c3cc(NC(C)=O)nc(-n4nc(C)cc4C)n3)n2)CC1", "Potency": "20.6 µM (active)"}
{"smiles": "C[C@H](/C=C/[C@H](C)C(C)(C)O)[C@H]1CC[C@H]2/C(=C/C=C3C[C@@H](O)C[C@H](O)C3)CCC[C@]12C", "Potency": "8.2 µM (active)"}
{"smiles": "CC1CC(=O)C2=C(C1)C1OC1C1(O)C2C(=O)c2cccc(O)c2C1O", "note": "(centres undefined)", "Potency": "inactive"}
{"smiles": "NCCCC(=O)O", "Potency": "inactive"}
{"smiles": "CCC(C)C(=O)OC12C(OC(C)=O)C(C)C3(O)C(C=C(CO)CC4(O)C(=O)C(C)=CC43)C1C2(C)C", "note": "(centres undefined)", "Potency": "inactive"}
{"smiles": "O=S(=O)(NCc1cccc2ccccc12)c1cc(Cl)c(Oc2cccc(N3CCNCC3)c2)s1", "Potency": "16.4 µM (active)"}
{"smiles": "C[C@@H](NC(=O)c1ccc(C#Cc2cccc(F)c2)cn1)C(C)(C)O", "Potency": "inactive"}
{"smiles": "CC(C)S(=O)(=O)Nc1ccc(F)c(C(=O)c2c[nH]c3ncc(-c4cccnc4)cc23)c1F", "Potency": "inactive"}
{"smiles": "CN(C)[C@@H]1CCc2[nH]c3ccc(NC(=O)c4ccc(F)cc4)cc3c2C1", "Potency": "inactive"}
{"smiles": "O=C(O)C1=CO[C@@H](O[C@@H]2O[C@H](CO)[C@@H](O)[C@H](O)[C@H]2O)[C@@H]2C(CO)=CC[C@H]12", "Potency": "inactive"}
{"smiles": "O=C(NCCN1CCOCC1)c1cc2c(Oc3ccc(NC(=O)C4(C(=O)Nc5ccc(F)cc5)CC4)cc3)ccnc2[nH]1", "Potency": "inactive"}
{"smiles": "O=C(CCCN1CCC(n2c(=S)[nH]c3ccccc32)CC1)c1ccc(F)cc1", "Potency": "9.2 µM (active)"}
{"smiles": "COc1ccc(S(=O)(=O)N2CCC[C@H]2C(=O)Nc2cc(C)cc(C)c2)cc1", "Potency": "inactive"}
{"smiles": "COc1ccc(CNCc2cccc3ccccc23)cc1", "Potency": "inactive"}
{"smiles": "COc1cc(-c2nc(N[C@H](CO)Cc3ccccc3)ccc2C(=O)NCCOc2ccccc2)cc(OC)c1OC", "Potency": "inactive"}
{"smiles": "NCCOc1cc(C(=O)Nc2cc(OCCN)c3ccccc3n2)nc(C(=O)Nc2cc(OCCN)c3ccccc3n2)c1", "Potency": "inactive"}
{"smiles": "CCNC(=O)N1CCCN(c2ccc(C(=O)NCCc3ccc(Cl)cc3Cl)cc2NC(=O)c2cccc(Cl)c2)CC1", "Potency": "inactive"}
{"smiles": "Fc1ccc(-c2cncc(CN3CCN(c4cccc5c4OCCO5)CC3)c2)cc1", "Potency": "inactive"}
{"smiles": "CC(C)=CCC/C(C)=C/COCC1OC(n2ccc(=O)[nH]c2=O)C(O)C1O", "note": "(centres undefined)", "Potency": "inactive"}
{"smiles": "C[C@H]1CO[C@@H]2Cn3cc(C(=O)NCc4ccc(F)cc4F)c(=O)c(O)c3C(=O)N12", "Potency": "inactive"}
{"smiles": "CC(C)c1cccc(C(C)C)c1NC(=O)Nc1ccc(Sc2ccc([N+](=O)[O-])cc2)cc1", "Potency": "5.8 µM (active)"}
{"smiles": "COC(=O)CC1OC(C)C2=C(O)c3c(O)cccc3C(=O)C23OC13", "note": "(centres undefined)", "Potency": "10.1 µM (active)"}
{"smiles": "Clc1ccc(Nc2nc3ccccc3c3nc(C4CCCCC4)[nH]c23)cc1Cl", "Potency": "16.4 µM (active)"}
{"smiles": "CC(C)C[C@@H]1NC(=O)[C@@H]2C[C@@]34C[C@@H]5[C@@]6(C)CCCC(C)(C)C6CC[C@@]5(C)N(c5ccccc53)[C@H]4N2C1=O", "note": "(some centres undefined)", "Potency": "inactive"}
{"smiles": "Cc1cc2sc(NC(=O)Cc3ccccc3)nc2cc1Cl", "Potency": "inactive"}
{"smiles": "Cc1cc(N2CCOCC2)ccc1Nc1nc(NC2CCCCC2)c2[nH]cnc2n1", "Potency": "1.3 µM (active)"}
{"smiles": "COC(=O)c1ccc(N2CCN(C)CC2)c(NC(=O)c2cccc(OC)c2)c1", "Potency": "inactive"}
{"smiles": "CCCN1CCC=C(c2cc(-c3ccc(C)cc3)no2)C1", "Potency": "inactive"}
{"smiles": "CC(=O)N[C@H]1[C@H](O[C@H]2CC[C@@]3(C)C(CC[C@]4(C)C3CC=C3C5CC(C)(C)CC[C@]5(C(=O)O)C(O)C[C@]34C)C2(C)C)O[C@H](CO[C@@H]2O[C@H](C)[C@H](O)[C@H](O)[C@H]2O[C@@H]2OC[C@@H](O)[C@H](O)[C@H]2O)[C@@H](O)[C@@H]1O", "note": "(some centres undefined)", "activity change, negative = cytotoxicity": "-2.51% [at 9.29 µM] (inactive)"}
